# Source: PubChem BioAssay
# Inconclusive results are not listed. Activity calls are given as the source filed them. Unless noted, the rule behind the calls is not given here.
# Columns and labels:
# [1] = circadian clock period modulators, cell-based, LOPAC library, luminescence reporter (AID 2774); conditions: circadian reporter cells, at 7 µM, actives lie on both sides;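 note: values are relative to mean of DMSO wells on each plate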
# [2] = system: Hepatitis C virus NS3 helicase; assay: HCV NS3 helicase inhibitors, primary screen, biochemical, fluorescence polarization, LOPAC1280 library (AID 687035; in the data active = inhibition above about 37%); conditions: Purified HCV NS3 helicase, Cy5-dT15 ssDNA binding fluorescence polarization; stronger effect = higher value; concentration not given here
# [3] = Cy5 fluorescence quenching or enhancement artefacts, artefact control for HCV NS3 helicase inhibitor project, biochemical, LOPAC1280 (AID 687037); conditions: Cy5-DNA-NS3h complex fluorescence interference counterscreen
# [4] = sensitizers of A549 cells to miR-34 induction, primary screen, imaging, A549 dox-inducible miR-34, nuclei and caspase counts (AID 1347080;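 active = compounds whose cell count with miR-34 switched on is under 0.7 times the count with it off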); conditions: A549 miR-34 inducible, Hoechst nuclei count, 48 h
# [5] = phospholipid biosynthesis inhibitors in animal cells, primary screen, cell-based, LOPAC library, screen 4 (AID 1347384); conditions: phospholipid biosynthesis inhibition screen, at 10 µM
# [6] = viability rescue of complex I mutant cybrids, primary screen, cell-based, galactose medium, ATP luminescence (AID 1645843;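 active = z-score of at least 1.8 in each of two replicates, scored against plate mean and spread of sample wells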;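 note: positive z means more ATP and so rescue of galactose-driven cybrid death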); conditions: complex I mutant cybrid cells, 72 h, stronger effect = higher value
# [7] = biological target: ATP-dependent translocase ABCB1 (Homo sapiens) (UniProt P08183); assay: MDR1 (ABCB1) efflux transporter inhibition, cell-based (AID 377; in the data active = fluorescence slope change above about 50%); conditions: MDR1-expressing cells, fluorescent substrate accumulation slope; stronger effect = higher value; concentration not given here
# [8] = hESC survival regulators, cell-based (AID 493140); conditions: human embryonic stem cell survival screen; stronger effect = higher value;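 note: cells exposed to compounds for four days before counting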
# [9] = liver-stage malaria parasite growth inhibition, primary screen, cell-based, HepG2, luciferase luminescence, HepG2 viability (AID 624349; in the data active = parasite load remaining mostly below about 12%, no sharp cut-off; inactive = mostly above about 10%;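 note: 100% = mean of DMSO negative control wells on the same plate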); conditions: P. berghei liver stage in HepG2, luciferase luminescence, concentration not given here; parasite load remaining: stronger effect = lower value; viability: measured here: HepG2 viability without parasites
# [10] = stronger effect = lower value, cell number ratio, induced over uninduced
# [11] = measured here: relative caspase fold change +Dox/-Dox
# [12] = measured here: total cells with miR-34 induction, stronger effect = lower value
# [13] = measured here: total cells without miR-34 induction
# Sequence of ATP-dependent translocase ABCB1 (Homo sapiens) (P08183 whole entry, looked up): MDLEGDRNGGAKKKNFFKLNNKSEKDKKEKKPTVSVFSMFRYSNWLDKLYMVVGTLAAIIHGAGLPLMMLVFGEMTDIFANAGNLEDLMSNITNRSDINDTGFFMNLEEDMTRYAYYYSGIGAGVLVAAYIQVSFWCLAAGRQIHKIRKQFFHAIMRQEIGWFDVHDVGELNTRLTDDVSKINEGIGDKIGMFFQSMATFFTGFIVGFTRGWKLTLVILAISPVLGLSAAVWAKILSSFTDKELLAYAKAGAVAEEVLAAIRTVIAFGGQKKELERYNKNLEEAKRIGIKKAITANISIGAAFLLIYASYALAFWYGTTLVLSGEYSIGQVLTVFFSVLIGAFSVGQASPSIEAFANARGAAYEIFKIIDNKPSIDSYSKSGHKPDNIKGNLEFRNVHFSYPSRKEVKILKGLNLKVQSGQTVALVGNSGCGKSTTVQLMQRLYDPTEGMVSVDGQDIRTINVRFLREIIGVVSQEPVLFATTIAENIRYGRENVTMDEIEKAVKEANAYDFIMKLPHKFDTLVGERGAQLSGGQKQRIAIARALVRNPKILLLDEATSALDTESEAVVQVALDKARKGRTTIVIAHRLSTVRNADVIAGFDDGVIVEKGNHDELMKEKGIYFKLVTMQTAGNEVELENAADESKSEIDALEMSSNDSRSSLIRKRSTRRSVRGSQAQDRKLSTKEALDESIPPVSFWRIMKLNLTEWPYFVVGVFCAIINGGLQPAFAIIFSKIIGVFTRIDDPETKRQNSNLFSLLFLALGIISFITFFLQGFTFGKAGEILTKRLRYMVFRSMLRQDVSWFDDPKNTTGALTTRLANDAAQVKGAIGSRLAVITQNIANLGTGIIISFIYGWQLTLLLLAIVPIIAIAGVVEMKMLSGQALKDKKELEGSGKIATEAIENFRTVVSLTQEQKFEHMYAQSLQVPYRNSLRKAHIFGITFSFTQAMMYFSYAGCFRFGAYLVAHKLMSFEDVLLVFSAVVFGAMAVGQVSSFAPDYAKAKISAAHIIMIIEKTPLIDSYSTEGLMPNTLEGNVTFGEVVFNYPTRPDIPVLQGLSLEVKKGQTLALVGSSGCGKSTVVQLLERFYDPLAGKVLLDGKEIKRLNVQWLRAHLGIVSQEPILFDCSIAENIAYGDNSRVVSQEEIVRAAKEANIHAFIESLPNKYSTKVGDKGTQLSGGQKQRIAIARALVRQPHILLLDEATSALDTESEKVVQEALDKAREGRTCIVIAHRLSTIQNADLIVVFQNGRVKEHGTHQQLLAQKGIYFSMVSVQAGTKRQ
Compound,period change [1],inhibition [2],fluorescence ratio (interference) [3],"fold change [4, 10]","fold change [4, 11]","cell count [4, 12]","cell count [4, 13]",outcome [5],z-score [6],fluorescence slope change [7],survival [8],parasite load remaining [9],viability [9]
O=C(Nc1cccc(C(=O)Nc2ccc(S(=O)(=O)O)c3cc(S(=O)(=O)O)cc(S(=O)(=O)O)c23)c1)Nc1cccc(C(=O)Nc2ccc(S(=O)(=O)O)c3cc(S(=O)(=O)O)cc(S(=O)(=O)O)c23)c1,-0.03 h (inactive),91% (active),1.1 (inactive),1.05 (inactive),0.567,9650,9220,inactive,0.865 (inactive),–,–,–,–
S=C(Nc1ccccc1)Nc1nccs1,0.02 h (inactive),-3% (inactive),1 (inactive),1.08 (inactive),0.629,6230,5760,inactive,-1.19 (inactive),65.3% (active),–,–,–
CN1C2CCC1CC(OC(=O)C(O)c1ccccc1)C2 (stereo not given),0.16 h (inactive),–,–,1.02 (inactive),1.06,10900,10700,inactive,0.155 (inactive),–,–,–,–
Nc1nc2ccc(Cl)cc2n2c(-c3ccccc3)nnc12,–,–,–,1.08 (inactive),0.972,11200,10300,inactive,1.13 (inactive),–,–,–,–
CNCCNS(=O)(=O)c1cccc2cnccc12,0.23 h (inactive),-6% (inactive),0.9 (inactive),1.05 (inactive),1.37,10700,10200,inactive,-0.89 (inactive),–,194 (active),51% (inactive),111%
COc1cc(OC)cc(-c2cc3cnc(N)nc3nc2NC(=O)NC(C)(C)C)c1,–,–,–,1.04 (inactive),2.01,4510,4320,inactive,0.34 (inactive),–,–,–,–
Nc1ccn(C2O[C@H](CO)[C@@H](O)C2(F)F)c(=O)n1 (stereo not given in full),–,–,–,1.18 (inactive),1.01,1960,1660,inactive,-1.32 (inactive),–,–,–,–
Nc1nc2c(nc(Br)n2C2OC3COP(=O)(O)O[C@@H]3C2O)c(=O)[nH]1 (stereo not given in full),-0.01 h (inactive),-2% (inactive),1 (inactive),1.05 (inactive),1.74,10000,9530,inactive,0.555 (inactive),–,–,–,–
Brc1ccc([C@H]2CN3CCSC3=N2)cc1,-0.16 h (inactive),0% (inactive),0.9 (inactive),1.04 (inactive),1.3,9880,9490,inactive,0.145 (inactive),–,79.5 (inactive),–,–
CCCOC(=O)c1c(-c2ccccc2)nc(CC)c(C(=O)SCC)c1CCC,-0.02 h (inactive),-3% (inactive),1 (inactive),1.01 (inactive),0.935,9020,8910,inactive,-1.19 (inactive),–,–,–,–
c1ccc(CN2CCC3(CCCc4ccccc43)CC2)cc1,0 h (inactive),-3% (inactive),1 (inactive),1.19 (inactive),0.602,7360,6160,inactive,-1.27 (inactive),–,–,–,–
CS(=O)(=O)c1ccc(-n2nc(C(F)(F)F)cc2-c2ccc(F)cc2)cc1,–,–,–,1.12 (inactive),0.872,9270,8270,inactive,0.62 (inactive),–,–,–,–
Nc1ncnc2c1ncn2[C@@H]1O[C@H](CO)[C@H](O)C1O (stereo not given in full),0.045 h (inactive),-1% (inactive),0.9 (inactive),1 (inactive),1.47,11100,11100,inactive,2.61 (active),–,3.25 (inactive),–,–
CC(=O)C(C)=O,-0.125 h (inactive),-3% (inactive),1 (inactive),1.06 (inactive),0.938,10100,9490,inactive,0.23 (inactive),–,–,–,–
COc1cccc2c1[C@@H]1CN(CCCCn3c(=O)[nH]c4c(sc5ncc(-c6ccccc6)nc54)c3=O)C[C@@H]1CO2,-0.035 h (inactive),-5% (inactive),0.9 (inactive),1.07 (inactive),1.42,6250,5860,inactive,-1.02 (inactive),–,–,–,–
[N-]=[N+]=Nc1ccc(C(=O)CSC[C@H](NC(=O)CC[C@H](N)C(=O)O)C(=O)NCC(=O)O)cc1,0 h (inactive),-5% (inactive),0.9 (inactive),0.923 (inactive),1.4,5390,5840,inactive,-1.12 (inactive),–,–,–,–
N[C@H](C(=O)O)[C@H](O)C(=O)O,-0.095 h (inactive),-1% (inactive),1 (inactive),0.956 (inactive),1.57,9780,10200,inactive,0.175 (inactive),–,–,–,–
CN1C2CC(OC(=O)[C@H](CO)c3ccccc3)CC1C1OC12 (stereo not given in full),0.01 h (inactive),-4% (inactive),1 (inactive),0.96 (inactive),0.75,10100,10500,inactive,0.535 (inactive),–,4.58 (inactive),–,–
CCCCCCCCCCCCCCCCCCN(CCCCCCCCCCCCCCCCCC)CCCN(CCO)CCO,–,–,–,0.981 (inactive),1.42,10100,10300,inactive,0.39 (inactive),–,–,–,–
OCC1O[C@H](O)C(Cl)C(O)C1O (stereo not given in full),0.3 h (inactive),-1% (inactive),1 (inactive),0.973 (inactive),1.54,9780,10100,inactive,-0.395 (inactive),–,–,–,–
